# Laboratory results reported in PubChem BioAssay AID2685 (National Center for Advancing Translational Sciences (NCATS), 2010).
# Screen size: about 320,000 compounds; about 2,100 (0.66%) were called active. About 53% were inconclusive and are not listed. The sample holds actives, similar compounds and a random draw of the others, so the mix is not that of the screen. Calls come from the whole dose curve; as a rule, active = well fitted inhibition curve with a large enough effect in the signal ratio, with a control signal flat (not every such curve was filed as active); inconclusive = small, poorly fitted or top-dose-only effect, or effect the other way, or a change in a side signal; inactive = flat fitted curve, though single readings scatter; the % refers to the signal ratio.
# Experiment: qHTS Assay for Lipid Storage Modulators in Drosophila S3 Cells;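 for cell number change: cells counted by Cell Tracker Red CMTPX staining in the red channel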; for lipid storage change, negative = inhibition: % is set by controls: 0 for no effect and ±100 for the full control effect
# Details: BODIPY lipid droplet fluorescence, 18-24 h, cells fed with added oleic acid; cell number change: measured here: cell count max response; series mostly up to 46.1 µM
# How it was run: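 Drosophila S3 cells got compounds at several concentrations plus oleic acid (400 uM solution). Laser-scanning cytometry with 488 nm excitation read lipid droplets at 500-530 nm and cells at 575-640 nm. Percent activity was relative to 20 uM Triacsin C.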
# Potency is the fitted concentration of half-maximal effect.
SMILES,Potency,cell number change [%],"lipid storage change, negative = inhibition"
c1ccc(C[C@H]2CNCCN2CCc2cccc3ccccc23)cc1,inactive,-0.264,
CCOC(=O)C1=NNC2C(=O)N(CC)C(=O)C12 (configuration not stated),13 µM (active),12.2,
CC1=C(C(=O)OCC(C)C)[C@]23C(=O)c4ccccc4[C@@]2(O1)OC(N)=C3C#N,inactive,-12,
CCOc1cc(/C=C2\COc3ccccc3C2=O)cc(Br)c1OCC(=O)N(C)C,inactive,21.8,
COc1ccc(C2CC(c3cccs3)=NN2C(=O)CSc2nc3ccccc3o2)cc1 (configuration not stated),9.2 µM (active),-8.56,
COC(=O)C1(C(F)(F)F)N=C(C(F)(F)F)Nc2ccc(Cl)cc21 (configuration not stated),inactive,5.94,
CC(=O)c1sc(Nc2ccc(C)cc2)nc1C,inactive,7.99,
CCOC(=O)C1CCCN(CCC(C)c2ccccc2)C1 (configuration not stated),inactive,2.31,
O=C(CSc1nc(O)cc(=O)n1-c1ccccc1)c1ccc(Br)cc1,,-4.08,26.5% [at 9.22 µM] (inactive)
NC1=NCc2ccccc21,18.4 µM (active),-13,
CCCc1cc(=O)oc2cc(C)cc(OCC(=O)NCc3cccnc3)c12,inactive,-12.5,
CNC(=O)C(=O)Nc1cc2c3c(c1)CCC(=O)N3CCC2,inactive,-5.6,
O=C(Nc1ccncc1)C1CCN(S(=O)(=O)c2cccc(C(F)(F)F)c2)CC1,inactive,-3.08,
COc1ccc(N2CCN(C(=O)Cn3c(=O)c4cccn4c4cccnc43)CC2)cc1,inactive,25.5,
O=C(COC(=O)C1CSC2(c3ccc(F)cc3)CCC(=O)N12)NC(=O)NC1CCCC1 (configuration not stated),inactive,8.51,
N#Cc1ccc(CN2CCN(C(=O)CCNS(=O)(=O)c3ccc(F)c(Cl)c3)CC2)cc1,20.6 µM (active),-29,
COc1ccc(CCNC(=O)COc2nncc3ccccc23)cc1,inactive,-8.53,
C/C(=N/N=C1/NC(=O)CC(C(=O)Nc2ccccc2)S1)c1cccs1 (configuration not stated),inactive,1.13,
Cc1ccc(N2CCN(S(=O)(=O)c3ccc4c(c3)n(C)c(=O)c(=O)n4C)CC2C)cc1 (configuration not stated),inactive,9.1,
O=C(COc1ccccc1)NC(NC(=S)Nc1ccccc1C(=O)O)C(Cl)(Cl)Cl (configuration not stated),inactive,-4.52,
CSc1ccccc1OCc1cc(C(=O)N(C)Cc2cc(C)[nH]n2)no1,inactive,-1.8,
CCc1nn(CC(=O)NCCCN(CC)c2cccc(C)c2)c(=O)c2cc3occc3n12,inactive,-11.1,
CC(=O)N(CCCN(C)C)Cc1ccccn1,inactive,6.64,

SMILES,Potency,cell number change [%],"lipid storage change, negative = inhibition"
O=C(CCl)N(C/C=C/c1ccccc1)c1ccc2c(c1)OCCO2,inactive,,
COc1ccc(NC(=O)c2oc3ccccc3c2CSC)cn1,23.1 µM (active),1.61,
COc1ccc(Br)cc1CSC(=N)N,inactive,1.43,
CC1=Nc2ccccc2N=C(NC(=O)CSC(=S)N2CCCCC2)C1c1ccccc1 (configuration not stated),inactive,11.1,
COc1ccc(NC(=O)c2cccc(N3C(=O)C4C5C=CC(C6CC56)C4C3=O)c2)c(OC)c1 (configuration not stated),5.17 µM (active),,
O=C1C(=O)N(CCN2CCOCC2)C(c2cccnc2)/C1=C(/O)c1ccccc1 (configuration not stated),inactive,0.678,
Cc1c(C(=O)N2CCCCCC2)c(S(=O)(=O)Nc2cccc(F)c2)c(C)n1C,inactive,,
Cc1cc(C)n2nc(C(=O)OCC(=O)Nc3ccc(F)cc3F)nc2n1,inactive,11.7,
Cc1nn(CC(=O)Nc2ccc(S(=O)(=O)N(C)C)cc2)c(C)c1[N+](=O)[O-],inactive,9.05,
N#C/C(=C\C1=C(N2CCOCC2)C(=C/c2cccc([N+](=O)[O-])c2)/CC1)C(=O)Nc1ccccc1F,2.06 µM (active),1.41,
COc1ccc(CCNC(=O)CN(Cc2ccc(Cl)cc2)S(C)(=O)=O)cc1OC,inactive,5.74,
CC1Sc2ccc(S(=O)(=O)N3CCC(C(=O)Nc4ccc(Cl)cc4)CC3)cc2NC1=O (configuration not stated),inactive,7.08,
O=C(Cc1ccc(F)cc1)Nc1c(C(=O)N2CCN(c3ncccn3)CC2)oc2ccccc12,inactive,26.3,
CC(=O)Oc1ccc2nc(-c3cccs3)oc(=O)c2c1,inactive,-22.5,
O=C(NC(NC(=S)Nc1ccc(Cl)cc1Cl)C(Cl)(Cl)Cl)c1cccc([N+](=O)[O-])c1 (configuration not stated),inactive,12.3,
Cc1cccc(NC(=S)NN2CCN(C)CC2)c1C,inactive,19.2,
COc1ccc(C)cc1NS(=O)(=O)c1ccc2c(c1)N(C)CCO2,20.6 µM (active),6.6,
O=C(Nc1ccccc1C(=O)Nc1ccccn1)c1cccc([N+](=O)[O-])c1,inactive,6.61,
CCCCNC(=O)CC1Nc2ccccc2NC1=O (configuration not stated),inactive,,
CC1(C)Cc2c(cnn2-c2ccc(F)cc2)C(NC(=O)C2=NNC(=O)CC2)C1 (configuration not stated),inactive,,
O=C(O)CN1CCCC1=Nc1ccccc1,inactive,7.34,
CC(CNC(=O)CN1C(=O)NC2(CCCCC2C)C1=O)c1ccccc1 (configuration not stated),inactive,-0.107,
Cc1cc(C(=O)Nc2cccc(NC(=O)c3ccco3)c2)ccc1[N+](=O)[O-],1.84 µM (active),-29.7,

SMILES,Potency,cell number change [%],"lipid storage change, negative = inhibition"
CCN1C(=O)[C@H]2[C@@H](c3ccc(-c4ccc5c(c4)OCO5)cc3)N3CCC[C@@]3(C(=O)OC)[C@H]2C1=O,inactive,-27.4,
CN(C(=O)COc1ccccc1)C1CCS(=O)(=O)C1 (configuration not stated),inactive,-15.6,
O=C(O)c1ccc(-c2nnc(-c3ccccc3)o2)cc1,inactive,25.5,
CCOC(=O)C(N)CSC1CC(=O)N(c2ccc(OC)cc2)C1=O (configuration not stated),3.26 µM (active),-13.3,
C=CCn1c(O)c(C=Nc2ccccc2)sc1=S,inactive,8.83,
CN(C)S(=O)(=O)c1ccc2c(c1)nc(CCC(=O)NCc1ccc(Cl)cc1)n2C,,-1.78,-6.65% [at 9.22 µM] (inactive)
Cc1noc(C)c1S(=O)(=O)N1CCC(C(=O)Nc2ccc(OC(F)(F)F)cc2)CC1,18.4 µM (active),-15.1,
CCOCCCN1CN(S(=O)(=O)c2ccc(Cl)cc2)c2nc3ccccc3nc21,inactive,-11.9,
CCCNc1nc(N)nc(-c2cc(Cl)ccc2OC)n1,inactive,5.2,
O=C(c1ccncc1)N1CCN(C(=O)c2cccc3ccccc23)CC1,inactive,6.28,
O=C(Nc1nncs1)c1ccc2c(c1)OCO2,4.61 µM (active),11.7,
CCn1c(CSc2nc3ccccc3s2)nnc1SCC(=O)c1ccc(O)c(O)c1,inactive,8.44,
COc1ccc(S(=O)(=O)N(C)CC(=O)Nc2ccc3c(c2)OCO3)cc1,inactive,-1.44,
O=C(c1cccnc1Cl)N(Cc1ccccc1)Cc1ccccc1,inactive,4.31,
COCCN(C(=O)COC(=O)/C(=C/c1ccccc1)NC(C)=O)c1c(N)n(Cc2ccccc2)c(=O)[nH]c1=O,inactive,-11.6,
COc1ccc(OCC(NS(=O)(=O)c2ccc(-n3cnnn3)cc2)C(C)C)cc1 (configuration not stated),0.13 µM (active),,
CN(C)C(=O)Nc1cnc2ccccc2c1,inactive,12.4,
CCCCCn1c(CN2CCN(Cc3ccccc3)CC2)nc2c1c(=O)[nH]c(=O)n2C,inactive,-7.44,
Cc1ccc(OCCCC(=O)Nc2ccc(N3CCOCC3)cc2)c(C)c1,inactive,,
CN1CCc2nc(NC(=O)c3cccc(S(=O)(=O)N4CCc5ccccc54)c3)sc2C1,inactive,12.6,
COc1cccc(CNC(=O)Cn2c(=O)n(CCC(=O)N3CCCCC3)c(=O)c3sccc32)c1,4.11 µM (active),-6.85,
